Source: PubChem BioAssay (NCI)
The panel holds about 83,000 compounds, 20% with a hit somewhere; the sample as a whole holds those more often.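 Testing used 96-well plates and a 48-hour single-concentration exposure. Example: -40 means 40% of the starting cells died.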 A number with no mark means an inactive call. Active and inactive are the calls of the source. Rule for the calls: active = growth percent below 10; inactive = the rest.

Test system: MDA-MB-468 breast
Test: NCI-60 one-dose screen, 48 h (100 = growth as untreated, 0 = no growth, -100 = all killed)
Details: 10 µM unless noted

Row | Structure (SMILES) | growth
1 | O=S(=O)(NCCO)c1ccc(OCCOc2ccc(S(=O)(=O)NCCO)cc2)cc1 | 95.3%
2 | CC(=O)Nc1ccc(NC(=O)Nc2cccc(-c3nc(-c4ccc(NC(=O)c5cccs5)cc4Cl)no3)c2)cc1C(F)(F)F | -77.7% (active)
3 | O=c1ccn2nc3ccccc3c2[nH]1 | 95.5%
4 | Cc1cc(O)c(C(C)C)cc1Cl | 114%
5 | O=C(Nc1ccc(N2CCOCC2)cc1)Nc1ccc2c(ccn2C(=O)c2cccc(F)c2)c1 | 27.5%
6 | COc1ccc(-c2c(-c3ccccc3)noc2N)cc1OC | 85.7%
7 | CCCCOc1ccc(/C=N/NC(N)=S)cc1 | 66.5%
8 | O=c1c(-c2ccc3c(c2)OCO3)coc2c(CO)c(O)ccc12 | -14.5% (active)
9 | COc1cc(-c2cc3ncccc3c3[nH]c(=O)c4cccnc4c23)cc(OC)c1OC | -10.5% (active)
10 | C[C@H]1[C@H](C)CC[C@]2(C(=O)N3CCN(C)CC3)CC[C@]3(C)C(=CC[C@@H]4[C@@]5(C)C/C(=C/c6cccnc6)C(=O)C(C)(C)[C@@H]5CC[C@]43C)[C@H]12 | -83.2% (active)
11 | CCC(=O)Oc1ccc(/C=N/NC(N)=S)nc1 | 18.7%
12 | CCOc1cccc(-c2nc3sccn3c2-c2ccnc(S(C)(=O)=O)n2)c1 | -0.693% (active)
13 | CCCCCCNCc1cc(C(C)(C)C)cc(CNCCCCCC)c1O | -89.8% (active)
14 | O=C(Nc1cccc(Cl)c1)Nc1nc2ccc([N+](=O)[O-])cc2s1 | -29.1% (active)
15 | Nc1ncc([N+](=O)[O-])cn1 | 96.2%
16 | COc1ccc(/C=C2\CN(Cc3cn(CCCNc4ccnc5cc(Cl)ccc45)nn3)C/C(=C\c3ccc(OC)cc3)C2=O)cc1 | 57.5%

Row | Structure (SMILES) | growth
17 | NS(=O)(=O)c1ccc(CCN2C(=O)/C(=C\c3ccccc3)C=C2c2ccc(Cl)cc2)cc1 | 103%
18 | Nc1cc2c(cc1Cl)-c1ccc(Cl)cc1C2=O | 86.1%
19 | Nc1c(C(=O)c2ccc(Cl)cc2)sc(Nc2ccccc2)c1-c1nc2ccccc2s1 | 14.7%
20 | CN1CC(c2ccc(Br)cc2)C(C(=O)c2ccc(Br)cc2)C12C(=O)Nc1ccccc12 (configuration not stated) | 81.4%
21 | COc1ccc(Cn2nc(-c3cc(OC)c(OC)c(OC)c3)c3c2CCc2cnoc2-3)cc1OC | -12.8% (active)
22 | CC1(COc2ccc3ncc(C#Cc4cncc(C(=O)Nc5cccc(C(F)(F)F)c5)c4)n3n2)COC1 | 102%
23 | COc1cc(/C=N/NC(=O)c2ccc(C)nc2)cc(OC)c1OC | 98.5%
24 | CN(C)CCOC(=O)Nc1ccc(Cc2ccc(NC(=O)OCCN(C)C)cc2)cc1 | 40.4% [100 µM]
25 | CCN1C(=O)/C(=C/C=C/N(C)c2ccccc2)SC1=S | 89.1%
26 | C=C[C@@H]1C[C@@H]2Cc3c(C)cc(C)cc3N1O2 | 97.9%
27 | O=C(O)c1cn(C2CC2)c2cc(N3CCN(C(=O)CN4C(=O)CSC4=O)CC3)c(F)cc2c1=O | 96.4%
28 | O=C(Cn1nnc([N+](=O)[O-])n1)c1ccccc1 | 99.2%
29 | O=C(CN1CCN(c2ccccc2)CC1)N1CCN(c2nnc(-c3ccc(Cl)cc3)c(-c3ccc(Cl)cc3)n2)CC1 | 78.7%
30 | COc1ccc(NC(=O)Nc2ccccc2CNc2nc(Nc3ccc(OCCN4CCCC4)cc3)ncc2Cl)cc1 | -43.5% (active)
31 | Nc1c(O)c(S(=O)(=O)O)c(O)c2c1C(=O)c1ccccc1C2=O | 1.06% (active)
32 | OC(CNC1CCCC1)Cn1c2ccccc2c2ccccc21 (configuration not stated) | -21.2% (active)
